Screening data deposited in PubChem BioAssay by several laboratories.
Efflux pump mplx: antifungal efflux pump inhibition, Nile Red retention; S. cerevisiae Candida pump triplex; inhibition, % at 10 µM; actives 0.44% (n = 330,000); AID 485275;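 active means plate passing quality check with inhibition over a set limit, or well fluorescence over plate mean plus 4 SD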;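 further: Nile Red retained in pooled yeast measured as flow cytometry median fluorescence; 0% = buffer negative control and 100% = Enniatin B positive control; higher means more Nile Red kept so more efflux inhibition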
ALR inh: inhibitors of human sulfhydryl oxidase ALR; P55789; purified ALR, DTT oxidation, H2O2 HRP-luminol luminescence; inhibition, % (test concentration not listed); actives 3.8% (n = 290,000);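 active means mean replicate inhibition above about 79%, with every replicate also reaching it, limit read from the data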
Target sequence (P55789 whole entry, looked up): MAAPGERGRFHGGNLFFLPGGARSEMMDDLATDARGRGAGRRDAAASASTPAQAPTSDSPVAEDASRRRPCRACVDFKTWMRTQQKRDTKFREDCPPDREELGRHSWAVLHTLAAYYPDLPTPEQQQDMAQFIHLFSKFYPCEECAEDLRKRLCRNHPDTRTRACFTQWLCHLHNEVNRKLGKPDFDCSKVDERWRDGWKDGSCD
Mot1-301 SUMO: inhibitors of SUMOylation pathway: yeast Mot1-301 growth rescue. AID 2716. growth rescue, % at 18.8 µM. S. cerevisiae Mot1-301 growth rescue, ATP luminescence, 38.5C; percent above DMSO median, 100 means doubled. actives 1% (n = 320,000);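 active means every valid replicate shows activation above 250% relative to neutral control wells; inactive means the rest, any valid replicate at or below 250%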;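 further: OY570 slx delta 5 strain wells were the positive control but not used for scaling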
AHR act: activators of human aryl hydrocarbon receptor; P35869; actives 2.5% (n = 320,000); AHR-responsive luciferase reporter cells, luminescence; activation, % at 5 µM; in the data active means activation above about 47%;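 further: 0% = vehicle wells and 100% = reference agonist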
VLA-4 inh: inhibition in a human VLA-4 binding assay | actives 0.2% (n = 330,000) | inhibition, % (about 7 µM as worked out from the volumes in the protocol) | VLA-4 expressing cells, ligand binding flow cytometry | P13612; in the data active means inhibition above about 50%
A1 inh: inhibitors of the anti-apoptotic protein A1, read as caspase activation; actives 0.066% (n = 330,000); AID 2462; MEF A1-2A-BIM cells, Caspase-Glo 3/7 luminescence, 3 h; percent of clofoctol response, vehicle zero; caspase activation, % (test concentration not listed);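 active means over half of replicate activation scores above 10%, or exactly half above 10 with the replicate mean above 10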
Numbers without * were called inactive; · = no result shown. The list is not random: actives were taken first. Their share in the collection is about 7.2%.

SMILES	Efflux pump mplx	ALR inh	Mot1-301 SUMO	AHR act	VLA-4 inh	A1 inh
CCCN1CCN(CCCNC(=O)CCCn2nc(C)c3sc4ccccc4c3c2=O)CC1	0	·	352*	0	18	4
Cc1cc(NCc2ccccn2)nc2ccccc12	0	84*	1	26	3	-1
Cc1ccc2nc(C(=O)O)c(C(=O)O)nc2c1	0	-1	0	9	-6	0
COc1ccc(C(C(=O)NC(C)(C)C)N(CCC(C)C)C(=O)CCC(=O)Nc2cc(C)on2)cc1 (stereo not given)	0	·	3	1	-3	0
O=S1(=O)CCC(n2nccc2-c2ccccc2)C1 (stereo not given)	0	-3	2	2	8	0
Cn1cc(/C=C2\SC(=O)NC2=S)c2ccccc21	0	·	·	47*	-46	0
CCOc1ccccc1NC(=O)CN1C(=O)C(=O)N(Cc2ccco2)C1=O	0	·	-1	2	8	0
CCOc1ccccc1N/C(=C(/C(Cl)=C(Cl)Cl)[N+](=O)[O-])n1cncn1	0	-1	21	54*	8	1
O=C(O)C1CCCCC1C(=O)Nc1cc(C(F)(F)F)ccc1Cl (stereo not given)	0	-16	·	1	1	0
Cc1cccc(Cl)c1OCCCCn1ccnc1	0	-3	343	57*	-1	0
Cc1ccc(S(=O)(=O)N/N=C/c2cc([N+](=O)[O-])ccc2O)cc1[N+](=O)[O-]	0	28	30	4	3	1
O=C(NCc1ccc2c(c1)OCO2)C1(S(=O)(=O)c2ccccc2)CC1	0	1	-16	70*	9	-1
CCc1cccc(NC(=O)CSc2nnc(Cc3ccc(OC)cc3)c(=O)[nH]2)c1	0	-5	6	3	-18	0
COC(=O)C(F)(F)Sc1c(C)[nH]c2ccccc12	0	99*	7	15	10	0
CCOc1ccc(C(C)=O)cc1CN1c2ccc(S(N)(=O)=O)cc2CC1C (stereo not given)	0	79*	65	-1	-4	0
CCN(CC)c1ccc(C2CC(=O)NC3=C2C(=O)CC(C)(C)C3)cc1 (stereo not given)	0	95*	31	6	13	0
O=C(CSC1=NCCS1)c1ccc(Cl)cc1	0	98*	-8	3	6	-1
CCC(Sc1nc(-c2ccccc2)c(-c2ccccc2)[nH]1)C(=O)O (stereo not given)	0	82*	-9	2	10	1
CCOC(=O)C1CCN(c2c(NCCN(CC)c3ccccc3)c(=O)c2=O)CC1	0	98*	0	1	-6	0
NC(=S)NNc1cccc(Cl)c1	0	98*	24	4	0	0
COc1cc2c(cc1NC(=O)CCC(=O)O)oc1ccccc12	0	-11	-16	12	14	0
Nc1ccc(C(=O)OCCCc2nc3ccccc3[nH]2)cc1	0	-2	8	3	5	0
NNC(=S)NCc1ccc2c(c1)OCO2	0	7	-11	12	-1	0
Cc1cc(N)n(-c2nc(-c3cccnc3)nc3ccccc23)n1	0	6	-18	61*	33	0
COc1ccc(NC(=O)CSc2nnc(C)c3ccccc23)cc1	0	99*	-20	-6	2	-1
SMILES	Efflux pump mplx	ALR inh	Mot1-301 SUMO	AHR act	VLA-4 inh	A1 inh
COc1ccc(-c2nc3ccccn3c2C=O)cc1	0	-3	-14	55*	22	-6
CNc1c(NS(=O)(=O)c2cc(OC)ccc2OC)c(=O)oc2ccccc12	0	8	27	4	1	0
C=CCn1c(SCC(C)=O)nc2scc(-c3ccc(C)o3)c2c1=O	0	96*	-7	19	9	0
CN(/N=C/c1cc(Br)cc(Br)c1O)c1ccccc1	0	-25	6	36	7	0
O=C(NCC(c1ccco1)N1CCc2ccccc21)c1ccccc1 (stereo not given)	0	96*	2	2	8	1
C=CCC(=O)N1CCCC(C(=O)c2ccc(Cl)cc2)C1 (stereo not given)	0	·	-21	4	-1	1
CCOc1ccc(NC(=O)c2sc3nc(N4CCOCC4)c4c(c3c2N)CC(C)(C)OC4)cc1	0	-2	13	0	21	1
CCN(CC)S(=O)(=O)c1cccc(C(=O)NNC(=O)c2ccc3[nH]c(=O)c(=O)[nH]c3c2)c1	0	-3	4	0	1	0
N#Cc1cc(-c2ccccc2)oc1/N=C/c1ccccc1O	0	97*	443	6	1	0
CCOc1ccc(-c2nc(CSCC(=O)N3CCN(C(=O)c4ccco4)CC3)c(C)o2)cc1	0	99*	-10	4	14	-1
O=c1nc(-c2ccccc2)c2ccccc2[nH]1	0	-3	-3	4	0	0
CCOc1cccc(C(=O)N/N=C/c2coc3ccccc3c2=O)c1	0	27	0	5	-17	0
COc1ccc(Cl)cc1C(=O)N/N=C/c1ccc(N2CCOCC2)cc1	0	-10	-10	53*	-17	0
O=C(CCS(=O)(=O)Cc1ccccc1)N1CCN(c2ccccc2)CC1	0	99*	1	-2	5	1
CCN(c1ccccc1)S(=O)(=O)c1ccc(Oc2ccc(-n3ccnc3)cc2)nc1	0	-5	12	59*	-4	1
O=C(Nc1ccc(F)cc1)c1ccc(C(=O)N2CCOCC2)cc1	·	99*	20	1	·	-1
Cc1ccccc1-n1nc2c(c1NC(=O)COc1ccc(Cl)cc1)CS(=O)C2 (stereo not given)	0	13	-20	2	7	1
Cc1c(Nc2nc(-c3ccccc3)cs2)c(=O)n(-c2ccccc2)n1C	0	·	1	0	12	-1
Cc1nc(NC(=O)COc2ccccc2)sc1C(=O)Nc1ccccc1	0	-11	395	66*	-2	·
COc1cccc(-c2noc(CCC(=O)NCC3CCCO3)n2)c1 (stereo not given)	0	5	4	1	6	0
Cc1ccc(NCC(=O)N=Nc2c(O)[nH]c3ccc([N+](=O)[O-])cc23)cc1	0	5	0	125*	5	-3
CCCCCC(=O)Nc1cc(S(=O)(=O)N2CCOCC2)ccc1N1CCN(C)CC1	1	-3	-8	-2	4	0
COc1ccccc1CC(=O)Nc1ccc2[nH]ncc2c1	0	-9	-11	5	-2	0
c1ccc2c(c1)OCCc1c-2[nH]c2ccccc12	0	96*	34	13	25	1
FC(F)(F)c1ccc2c(c1)NCC1CCCN21 (stereo not given)	0	98*	1	4	-1	1
Cc1oc(-c2ccccc2)nc1CSc1nc2c(c(=O)[nH]1)CCC2	0	·	21	2	37	1
CC(C)c1nc(SCC(=O)Nc2nc3c(s2)CCCC3)c2ccccc2n1	0	98*	6	2	19	0
